Results reported in PubChem BioAssay (EPA / NIEHS).
The source made the active and inactive calls. How the source made its calls: active means hit-call score of the fitted dose curve at least 0.9, where 1 is the maximum; inactive means score below 0.9.

Assay: APR_HepG2_CellLoss_72hr: Apredica 72-hour HepG2 Assay for Cell Loss (AID 2282915)
Conditions: high-content imaging
Outline: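 HepG2 cells were exposed for 72 hr to compounds at 0.39–200 uM (ten concentrations, duplicate) in 0.5% v/v final DMSO. Nuclei were stained with Hoechst 33342 after 3.7% formaldehyde fixation, imaged at 20x, and counted; fits bidirectional versus DMSO.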

Q: Which outcome does the source give for N#CN=C1SCCN1Cc1ccc(Cl)nc1 here?
A: inactive

Q: Which outcome does the source give for CCCC(=NOCC)C1=C(O)CC(CC(C)SCC)CC1=O (centres undefined) here?
A: inactive

Q: For CC1(C)CCC(=Cc2ccc(Cl)cc2)C1(O)Cn1cncn1 (centres undefined), which outcome is on record?
A: inactive

Q: With O=c1n(Cl)c(=O)n(Cl)c(=O)n1Cl as the molecule, how does the outcome read?
A: inactive

Q: For CCCN(CC)CC1COC2(CCC(C(C)(C)C)CC2)O1 (centres undefined), which AC50 is on record?
A: 69.3 µM (active)

Q: For CCCCC(O)(Cn1cncn1)c1ccc(Cl)cc1Cl (centres undefined), which AC50 is on record?
A: 74.4 µM (active)

Q: For COC(=O)c1c(C(F)F)nc(C(F)(F)F)c(C2=NCCS2)c1CC(C)C, which AC50 is on record?
A: 60.5 µM (active)

Q: Which AC50 does the source give for CCN(CC)C(=O)C(C)Oc1cccc2ccccc12 (centres undefined) here?
A: 77.6 µM (active)

Q: Which outcome does the source give for CNC(=O)N(C)c1nnc(C(C)(C)C)s1 here?
A: inactive

Q: For CC(C)(C)C(=O)C(Oc1ccc(Cl)cc1)n1cncn1 (centres undefined), which AC50 is on record?
A: 78.6 µM (active)

Q: Which outcome does the source give for CCC(C)n1c(=O)[nH]c(C)c(Br)c1=O (centres undefined) here?
A: inactive

Q: Which AC50 does the source give for CO/N=C(/C1=NOCCO1)c1ccccc1Oc1ncnc(Oc2ccccc2Cl)c1F here?
A: 6.52 µM (active)

Q: For CC1(C)C(C=C(Cl)Cl)C1C(=O)OC(C#N)c1cccc(Oc2ccccc2)c1 (centres undefined), which outcome is on record?
A: inactive

Assay: APR_HepG2_P-H2AX_72hr: Apredica 72-hour HepG2 Assay for H2AX Phosphorylation (AID 2282916);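 further: phospho-histone H2A.x immunostain intensity per cell marking DNA damage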
Conditions: imaging, actives raise or lower the signal
Outline: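 Phospho-histone H2A.x immunofluorescence, multiplexed with Hoechst and c-Jun, quantified by high-content imaging. Compounds applied to HepG2 for 72 h across ten concentrations (0.39–200 uM, 0.5% DMSO), in duplicate; DMSO baseline.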

Q: For N#CN=C1SCCN1Cc1ccc(Cl)nc1, which outcome is on record?
A: inactive

Q: With CCCC(=NOCC)C1=C(O)CC(CC(C)SCC)CC1=O (centres undefined) as the molecule, how does the outcome read?
A: inactive

Q: For CC1(C)CCC(=Cc2ccc(Cl)cc2)C1(O)Cn1cncn1 (centres undefined), which outcome is on record?
A: inactive

Q: With Cc1cc(C)nc(Nc2ccccc2)n1 as the molecule, how does the outcome read?
A: inactive

Q: With CCOc1nc(C(Cl)(Cl)Cl)ns1 as the molecule, how does the outcome read?
A: inactive

Q: Which outcome does the source give for CC(C)Nc1nc(Cl)nc(NC(C)C)n1 here?
A: inactive

Q: For O=c1n(Cl)c(=O)n(Cl)c(=O)n1Cl, which outcome is on record?
A: inactive

Q: For CCCN(CC)CC1COC2(CCC(C(C)(C)C)CC2)O1 (centres undefined), which AC50 is on record?
A: 80.6 µM (active)

Q: Which outcome does the source give for Cc1nc(N(C)C)nc(OC(=O)N(C)C)c1C here?
A: inactive

Q: With Clc1nc(Cl)nc(Nc2ccccc2Cl)n1 as the molecule, how does the outcome read?
A: inactive

Q: With CS(=O)(=O)c1ccc(C(=O)C2C(=O)CCCC2=O)c([N+](=O)[O-])c1 as the molecule, how does the outcome read?
A: inactive

Q: For Nc1c(Cl)c(F)nc(OCC(=O)O)c1Cl, which outcome is on record?
A: inactive

Q: For CCN(CC)c1nc(C)cc(OP(=S)(OC)OC)n1, which outcome is on record?
A: inactive

Q: For CCCCC(O)(Cn1cncn1)c1ccc(Cl)cc1Cl (centres undefined), which outcome is on record?
A: inactive

Q: For COc1ccc(-c2ccccc2)cc1NNC(=O)OC(C)C, which outcome is on record?
A: inactive

Q: Which outcome does the source give for CSC(=O)c1c(C(F)F)nc(C(F)(F)F)c(C(=O)SC)c1CC(C)C here?
A: inactive

Q: For CCOC(=O)C(C)OC(=O)c1cc(Oc2ccc(C(F)(F)F)cc2Cl)ccc1[N+](=O)[O-] (centres undefined), which outcome is on record?
A: inactive

Q: Which outcome does the source give for O=P(O)(O)CCCl here?
A: inactive

Q: Which outcome does the source give for COCC(C)N(C(=O)CCl)c1c(C)csc1C (centres undefined) here?
A: inactive

Q: For COC(=O)c1c(C(F)F)nc(C(F)(F)F)c(C2=NCCS2)c1CC(C)C, which outcome is on record?
A: inactive

Q: Which outcome does the source give for CCN(CC)C(=O)C(C)Oc1cccc2ccccc12 (centres undefined) here?
A: inactive

Q: With CNC(=O)N(C)c1nnc(C(C)(C)C)s1 as the molecule, how does the outcome read?
A: inactive

Q: For CCOP(=O)(OCC)Oc1nc(Cl)c(Cl)cc1Cl, which outcome is on record?
A: inactive

Q: Which outcome does the source give for CC(C)C1(C)N=C(c2ncccc2C(=O)O)NC1=O (centres undefined) here?
A: inactive

Q: Which outcome does the source give for CC(C)N1C(=O)c2ccccc2NS1(=O)=O here?
A: inactive

Q: With COC(=O)NC(=S)Nc1ccccc1NC(=S)NC(=O)OC as the molecule, how does the outcome read?
A: inactive

Q: Which outcome does the source give for CC(C)(C)C(=O)C(Oc1ccc(Cl)cc1)n1cncn1 (centres undefined) here?
A: inactive

Q: Which outcome does the source give for CCC(C)n1c(=O)[nH]c(C)c(Br)c1=O (centres undefined) here?
A: inactive

Q: Which outcome does the source give for CCNP(=S)(OC)O/C(C)=C/C(=O)OC(C)C (centres undefined) here?
A: inactive

Q: For CC(C)NC(=O)N1CC(=O)N(c2cc(Cl)cc(Cl)c2)C1=O, which outcome is on record?
A: inactive

Q: For CCCCOCN(C(=O)CCl)c1c(CC)cccc1CC, which AC50 is on record?
A: 113 µM (active)

Q: With O=C(O)c1c(Cl)ccc2cc(Cl)cnc12 as the molecule, how does the outcome read?
A: inactive

Q: Which outcome does the source give for CO/N=C(/C1=NOCCO1)c1ccccc1Oc1ncnc(Oc2ccccc2Cl)c1F here?
A: inactive

Q: For CC1(C)C(C=C(Cl)Cl)C1C(=O)OC(C#N)c1cccc(Oc2ccccc2)c1 (centres undefined), which outcome is on record?
A: inactive

Q: For Nc1c(Cl)c(Cl)nc(C(=O)O)c1Cl, which outcome is on record?
A: inactive

Q: Which outcome does the source give for CC1(C)CON(Cc2ccccc2Cl)C1=O here?
A: inactive
